Experimental findings from PubChem BioAssay are described below.

Each structure is given as a SMILES string. A number with no mark means an inactive call.

A short description of this test: probe aXIP binding to arrayed compounds – biochemical, NeuroSMM set, 635/667 nm fluorescence, primary screen (AID 1119).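 Further: probe is the protein aXip251-270 applied at 1 µg/mL to compound-printed slides; binding of probe to printed compounds measured as 667 nm fluorescence plus signal to noise.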 The conditions noted are these: small-molecule microarray, higher = more signal, called active from +8 up or from −8 down.
For `COc1ccc(C(O)C2C=CC3C(=O)N(c4ccccc4)C(=O)C3N2Nc2ccc(C#N)cc2)cc1OCc1ccccc1` (stereo not given), the composite Z-score is -0.502. Consider `CC(C)NC(=O)[C@@]1(c2ccc([N+](=O)[O-])cc2)CC(=O)N(CC23CC4CC(CC(C4)C2)C3)[C@@H]1c1ccc(CO)cc1`, for which the composite Z-score is 0.655. With `CC1=C([C@H](O)CCc2ccccc2)[C@H](CO)n2c(=O)n(-c3ccccc3)c(=O)n2C1` the figure was 0.51. With `O=C(NC1CC1)[C@@H]1c2ccccc2C(=O)N(Cc2cc(C(F)(F)F)cc(C(F)(F)F)c2)[C@H]1c1ccc(CO)cc1` the figure was -0.563; with `COC(=O)[C@@]1(Cc2ccccc2)N=C(c2ccc(OCCCO)cc2)O[C@H]1c1ccccc1CN=[N+]=[N-]`, 0.282. The figure for `O=C1c2ccccc2[C@@]2(Cc3ccccc3N(Cc3ccccc3)C2=O)[C@H](c2ccc(CO)cc2)N1Cc1ccccc1Cl` is 0.0507.

Regarding `CC(C)C[C@H]1NC(=O)C([C@@H](C)OCc2ccccc2)NC(=O)[C@@]23C(=O)N[C@@H](Cc4ccccc4)C2[C@H](C)[C@@]2(C)O[C@H]2C3/C=C/C/C=C\CNC1=O` (stereo not given in full), the composite Z-score was 0.0578. For `CC(C)=CCCC(C)=CC(O)C1C=CC2C(=O)NC(=O)C2N1Nc1ccc(Cl)cc1Cl` (stereo not given), the composite Z-score was -0.0883. For the molecule `CCCCC(=C=CC[C@H](O)c1ccc(CO)o1)CCO`, the composite Z-score is -0.334. As to `CCOC(=O)C1=CC[C@@H](c2ccccc2)N(S(=O)(=O)c2ccc(C)cc2)[C@H]1c1ccccc1I`, the composite Z-score was 0.008. With `[N-]=[N+]=Nc1ccccc1[C@@H]1OC(c2ccc(OCCCO)cc2)=N[C@]1(CCS(=O)(=O)c1ccccc1)C(=O)NCC(O)CO` (stereo not given in full) the figure was 0.339; with `N#Cc1ccc(NN2C(C(O)C3CC=CCC3)C=CC3C(=O)N(c4ccccc4)C(=O)C32)cc1` (stereo not given), -0.098; with `CC(C)C[C@@H]1NC(=O)[C@@]23C(=O)N[C@@H](Cc4ccccc4)C2[C@H](C)[C@@]2(C)O[C@H]2C3/C=C/C/C=C\CNC(=O)CNC1=O` (stereo not given in full), -0.568. Consider `COc1ccc([Si](C)(C)[C@H]2[C@H](CC(=O)N3CCC[C@H]3CO)O[C@@]3(C(=O)N(Cc4ccc(N5CCCCC5=O)cc4)c4ccccc43)[C@@H]2C)cc1`, for which the composite Z-score was -0.765. The figure for `C=CCC(OC(C)=O)[C@@H]1[C@@H](N(Cc2cccc3ccccc23)C(=O)Cc2ccc(OC)cc2)c2cc(OCCCO)ccc2N1C(=O)c1ccc2ccccc2c1` (stereo not given in full) is -0.0662. Regarding `NC(=O)NCC#Cc1ccc2c(c1)[C@]1(C(=O)N2)[C@H](c2ccc(OCCO)cc2)N2[C@H](c3ccccc3)[C@H](c3ccccc3)OC(=O)[C@H]2[C@@H]1C(=O)O`, the composite Z-score is 0.196.

For `O=C1O[C@H](c2ccccc2)[C@H](c2ccccc2)N2[C@H]1[C@@H](C(=O)N1CCN(c3ncccn3)CC1)[C@]1(C(=O)Nc3ccc(C#CCCO)cc31)[C@H]2c1ccc(O)cc1`, the composite Z-score was -0.777. For the molecule `C=C(CCCC)/C(=C/C[C@H](OC(=O)c1ccncc1)c1cccc(OCCO)c1)c1cnc2ccccc2c1`, the composite Z-score is -0.12.

In the case of `O=C(N1CCOCC1)[C@@]1(Cc2ccccc2)COC(c2ccc(OCCCO)cc2)=N1`, the composite Z-score is -0.0252. The figure for `C=CCC(OC(C)=O)[C@@H]1[C@@H](N(Cc2ccc(-c3cccc(C(F)(F)F)c3)o2)C(=O)c2ccc(-c3ccccc3)cc2)c2cc(OCCCO)ccc2N1C(=O)c1ccc2ccccc2c1` (stereo not given in full) is -0.0127. Consider `[N-]=[N+]=NCc1ccccc1[C@@H]1OC(c2ccc(OCCCO)cc2)=N[C@]1(Cc1ccccc1N=[N+]=[N-])C(=O)NCC(O)CO` (stereo not given in full), for which the composite Z-score is 0.71. With `CCCNC(=O)[C@@]1(c2ccc([N+](=O)[O-])cc2)CC(=O)N(C(C)C)[C@@H]1c1ccc(CO)cc1`, the composite Z-score is -0.0527. With `CC(C)N1C(=O)C[C@@](C(=O)NCCN2CCOCC2)(c2ccc([N+](=O)[O-])cc2)[C@H]1c1ccc(CO)cc1` the figure was 1.96. Consider `CCCC[C@H]1OB(O)C[C@H]2C1=C(COc1ccccc1)C[C@H]1C(=O)C=CC(=O)[C@H]12`, for which the composite Z-score is 0.229. Turning to `CC(C)[Si](C#CCCc1ccccc1)(O[C@H](c1ccccc1)c1cn(Cc2ccccc2)nn1)C(C)C`, the composite Z-score is 0.546.
